High-throughput results from PubChem BioAssay.
Pf Dd2 growth – qHTS Primary assay for Inhibitors of Plasmodium falciparum Dd2 growth in vitro; actives 4.3% (n = 120,000); P. falciparum Dd2 growth, SYBR Green, 72 h; Potency, µM (doses to about 28.9 µM), without a hit: top-dose activity, negative = inhibition, hits mostly inhibitors; active = well fitted inhibition curve with a large enough effect;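 note: plate controls were DMSO vehicle for no effect and reference drug for full effect; nearly all actives have a fitted effect of over 65% in size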
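Readout: SYBR Green fluorescence, 485 nm excitation, 535 nm emission, after ~16 h lysis at 37C. Before that, Dd2-infected red cells (2.5% hematocrit) grew 72 h with compound, 29 uM top final concentration.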
The depositor's hits bear a star; i = inactive; ! = not confirmed by another sample; [ ] = dose if it differs, or a comment. The entries come from a sample that favours hits as a whole. Potency is the fitted concentration of half-maximal effect.

SMILES	Pf Dd2 growth
Cc1cc(C(=O)N2CC(F)(F)C[C@H]2c2nnc(C3CC3)o2)c(C)o1	-3%
CNC(=O)[C@H]1C[C@H](Oc2ccccc2)CN1C(=O)Cn1ccnc1	0%
COc1ccc(-c2cc(N3CCCN(C(=O)CC4CCCCC4)CC3)n[nH]2)cc1	-7%
COc1ccc(Cl)cc1NC(=O)c1cnc(SC)nc1-c1ccccc1	8%
Cc1ccc(C(CC(=O)N2CCc3ccccc3C2)c2cn(C)c3ccccc23)cc1 (stereo not drawn)	i
Cc1ccc(S(=O)(=O)c2cn(Cc3ccccc3)c3cc(N4CCCC4)c(F)cc3c2=O)cc1	6.3µM*
O=C(N1CCc2c(nc[nH]c2=O)C1)C1(S(=O)(=O)c2ccccc2)CC1	0%
CCOc1ccc(S(=O)(=O)Nc2nc3ccccc3nc2Nc2ccc(OC)cc2)cc1	-5%
O=C(NCC1CCN(Cc2ccccc2Cl)CC1)c1cc2ccc3cccnc3c2[nH]1	7.9µM*
Cc1ccc(Cl)cc1N1CCN(C(c2ccc(F)cc2)c2nnc(-c3ccccc3)o2)CC1 (stereo not drawn)	7.9µM*
COC(=O)c1ccc(NC(=O)C(=O)NCC(c2cccnc2)N2CCN(c3ccccc3)CC2)cc1 (stereo not drawn)	-10%
CN1CCC(N2CC[C@@H]3[C@H]2C(=O)NC[C@H](CCC(=O)Nc2ccccc2)N3C)CC1	29%[44.1 µM]
COc1ccc(-c2cn3c(n2)sc2cc(C(=O)NCCCN4CCN(C)CC4)ccc23)cc1	2.5µM*
NCc1ccc(Oc2ccc(F)c(Cl)c2)cc1	-26%[44.1 µM]
Cc1ccccc1CN1CCc2nc(C(=O)N3CCOCC3)oc2CC1	i
O=C(NCc1cccnc1)C1=NOC2CN(C(=O)C3CC3)CC12 (stereo not drawn)	12%
COc1ccc(-c2nc(C(C)C)nc3c2CN([S+](=O)([O-])c2cccc(C(F)(F)F)c2)CC3)cc1	i
CN(C)c1ccc(C(=O)NC[C@H]2O[C@@H](CO)[C@@H](O)[C@H]2N2CCN(c3ccccc3)CC2)cc1	i
COc1ccc(F)cc1-c1ncc2c(n1)OCCN(c1cccc(C(F)(F)F)c1)C2=O	-18%[44.1 µM]
COCCn1c(SCC(=O)c2c(C)[nH]c3ccccc23)nc2cc(C(=O)NC(C)C)ccc2c1=O	-27%
O=C(CSc1nc2c([nH]c3ccccc32)c(=O)n1-c1ccc(Cl)cc1)NC1CCCCC1	13µM*
COc1cc(C(=O)N2CCN(c3cc(-c4cccs4)[nH]n3)CC2)cc(OC)c1OC	i
CCOc1ncccc1C(=O)N1C[C@H](OCC)[C@@H](O)C1	2%
COCCOC(=O)C1=C(C)N=C2SC=C(CC(=O)NCc3cccc(F)c3)N2C1c1ccccc1 (stereo not drawn)	-18%
C[C@@H]1CN(C(=O)Cc2cc3c(cc2Cl)OCCO3)C[C@]1(C)O	3%
SMILES	Pf Dd2 growth
COC[C@@H]1CN(C(=O)COc2ccc(Cl)cc2C)C[C@H]1C(N)=O	1%
CSCCCN1CCC2(Cc3ccccc3CNC2=O)C1 (stereo not drawn)	-21%[44.1 µM]
Cc1ncoc1C(=O)N1CCOc2ccc(CCC(N)=O)cc2C1	-6%
O=C(N[C@@H]1CN(C(=O)Cn2c(=O)oc3ccccc32)CC[C@@H]1CO)C1CC1	11%
Cc1cccc(C(=O)N2C(C(=O)NCC(C)C)COC23CCN(C(=O)c2ccc(F)cc2)CC3)c1 (stereo not drawn)	i
CC(C)CN[C@H]1[C@H](O)[C@@H](N2CCC(Cc3ccccc3)CC2)[C@@H]2OC[C@H]1O2	4µM*
COc1ccc(CN2CCN3C(=O)N(Cc4ccc(C)cc4)C[C@H]3C2)cn1	-19%[44.1 µM]
Cc1ccc(CNC(=O)c2ccc3c(c2)N(Cc2ccccc2F)C(=O)c2ccccc2S3(=O)=O)cc1	i
Cc1cnc(CC2CCCN(C(=O)c3ccnn3C)C2)n1C(C)C (stereo not drawn)	-1%
COCc1nc(C2CCN(C(=O)N(C)C)C2)no1 (stereo not drawn)	-3%
O=C(NCc1cccs1)C1CCCN1c1nc2ncccc2o1 (stereo not drawn)	13%[44.1 µM]
CCCCN(C)CCNC(=O)Cn1ncc2c([nH]c3ccccc32)c1=O	-4%
COc1cccc(N2CCN(C(=O)C3CC(=O)N(c4n[nH]c5cccc(F)c45)C3)CC2)c1 (stereo not drawn)	-8%
O=C(Nc1cnc(-c2ccccc2)nc1)c1cccc(F)c1	i
O=C(NCCc1cnc[nH]1)[C@@H]1C[C@H]2C(=O)NCCCCCCN(S(=O)(=O)c3cccs3)[C@H]2C1	-16%
CCOc1ccc(C(=O)c2cn(Cc3ccc(Cl)cc3)c3cc(OC)c(OC)cc3c2=O)cc1	7.9µM*
O=C(Cc1c[nH]c2ccccc12)N1CCC(CCOc2ccccc2F)C1 (stereo not drawn)	i
Cc1[nH]c2ccccc2c1C1(O)C(=O)N(Cc2ccccc2)c2ccc(Cl)cc21 (stereo not drawn)	10µM*
COc1ccc(-c2ccc3nc(-c4ccccc4)oc3c2)c(OC)c1OC	i
CN(CC1CCOCC1)C(=O)Nc1ccc2c(c1)OCCO2	-17%
CC(C)(C)c1ccc2c(c1)N(CC(=O)NCCCN1CCN(c3ccccc3F)CC1)C(=O)CO2	0%
Cn1c(CN2CCC(O)CC2)nnc1C1CCCN(C(=O)CCN)C1 (stereo not drawn)	-10%
COc1nc2c(cc1CNC(=O)[C@@H](N)CO)C(=O)N(CCc1ccccn1)C2	-5%
COC(=O)c1ccc2nc(C[C@@H]3C[C@@H](C(C)C)[C@H](CNC(=O)CCC(=O)O)C=C3C)[nH]c2c1	i
Cc1noc(C)c1CC(=O)N1Cc2ccccc2OC2(CCN(C(=O)NC(C)C)CC2)C1	-9%
SMILES	Pf Dd2 growth
COc1ccc(OC)c(NC(=O)C(C)n2c(=O)c(-c3ccccc3NC(C)=O)nc3ccccc32)c1 (stereo not drawn)	11µM*
Cc1ccc(NC(=O)C(=O)NCC(c2cccnc2)N2CCN(Cc3ccccc3)CC2)cc1Cl (stereo not drawn)	3.5µM*
COC(=O)c1sc(-c2ccccc2)cc1NC(=O)c1cccc(Cl)c1	451%[5.79 µM]
Cc1cccc(OCC2(CNS(=O)(=O)c3ccc(Cl)cc3)C[C@@H](O)[C@@H](O)C2)n1 (stereo partly drawn)	-6%[44.1 µM]
COc1ccc(CC(=O)N2Cc3ccccc3CC23CCCN(C(=O)CCCN)C3)cc1 (stereo not drawn)	14%
COc1cccc(-c2nn(C)c3sc(C(=O)NCc4ccc(C)cc4)cc23)c1	10%
COC(=O)c1ccccc1NC(=O)CSc1nc(=O)cc(N)n1-c1ccccc1	55%
O=C1CCC2(CCCN(C(=O)c3ccnc(-n4cnnc4)c3)C2)CN1CC1CC1 (stereo not drawn)	3%
COc1ccccc1N1CCN(CCCNC(=O)c2cnn(-c3cccc(Cl)c3)c2C2CCN(C(=O)OC(C)(C)C)CC2)CC1	2µM*
CCOc1ccc(-c2nonc2NC(=O)c2ccco2)cc1	32%
O=C1CC(c2ccccc2)N(Cc2ccncc2)CCCN(C(=O)c2ccc3ccccc3n2)CCN1 (stereo not drawn)	-7%
O=C(Cc1ccccc1)N1CCC2(Cc3ccccc3NC2=O)C1 (stereo not drawn)	i
CCn1cc(CNC(=O)c2cc(-c3ccc(C)c(C)c3)nc3ccccc23)c(C)n1	i
CCc1ccc2oc(C(=O)Nc3nonc3CC)c(C)c2c1	-22%
COc1ccc(OC)c(CN2CCC3(CC2)OC(=O)N(Cc2ccccc2C#N)C3(C)c2ccccc2)c1 (stereo not drawn)	-25%
COCCc1nncn1C1CCN(S(=O)(=O)c2ccc(Cl)c(C)c2)CC1	-11%
CCC(=O)Oc1c(Sc2ccc(Cl)cc2)c(C)nn1-c1ccccc1	-22%
